# Laboratory results from ChEMBL document CHEMBL3988442, “University of Dundee, Small-Polar-MMV Screening Library” (2021).
# Target: T1, Tyrosyl-tRNA synthetase, putative (Trypanosoma cruzi (strain CL Brener)) (UniProt Q4DSP6)
# T1 sequence (whole entry): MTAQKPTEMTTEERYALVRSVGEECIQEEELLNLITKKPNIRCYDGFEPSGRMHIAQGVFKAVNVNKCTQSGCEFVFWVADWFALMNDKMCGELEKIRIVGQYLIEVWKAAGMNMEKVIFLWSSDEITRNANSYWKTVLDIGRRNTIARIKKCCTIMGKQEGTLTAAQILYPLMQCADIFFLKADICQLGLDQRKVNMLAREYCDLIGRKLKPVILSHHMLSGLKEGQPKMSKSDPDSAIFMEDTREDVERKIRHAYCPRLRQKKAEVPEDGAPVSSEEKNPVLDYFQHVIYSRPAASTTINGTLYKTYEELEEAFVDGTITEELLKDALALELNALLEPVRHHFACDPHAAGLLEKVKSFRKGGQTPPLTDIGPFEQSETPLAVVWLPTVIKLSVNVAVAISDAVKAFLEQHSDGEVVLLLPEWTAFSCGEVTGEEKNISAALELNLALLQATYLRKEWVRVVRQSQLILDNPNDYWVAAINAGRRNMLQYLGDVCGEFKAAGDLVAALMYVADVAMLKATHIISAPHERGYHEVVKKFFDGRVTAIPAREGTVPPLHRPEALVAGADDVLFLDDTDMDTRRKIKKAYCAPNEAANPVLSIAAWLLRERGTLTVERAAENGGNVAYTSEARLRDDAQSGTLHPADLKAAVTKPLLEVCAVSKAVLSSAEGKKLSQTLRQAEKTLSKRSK
# Assay: Trypanosoma cruzi tyrosyl tRNA synthetase (TcYRS) SOP
# Format: functional
# Set-up: scale not given: direction of the effect not stated beside the values
# Settings: 30 µM
row,SMILES,Percent Effect [%]
1,CN1CCN(CCO)C(=O)C12CCN(Cc1ccsc1)CC2,12.5
2,Cc1ccc(C(=O)N2CCC3(CC2)CC(N2CCOCC2)C3)cc1,2.5
3,Cn1ncc2c1NC(=O)CC2c1ccc(O)cc1 (stereo unspecified),4.88
4,CNC(=O)c1cc(S(=O)(=O)C(C)C)cs1,20
5,CCC1c2ccsc2CCN1C(=O)NCc1cc[nH]n1 (stereo unspecified),6.02
6,CC[C@@H]1N(Cc2ccsc2)CCC[C@]12CCC(=O)N2CCOC,7.5
7,CCNC(=O)[C@@H]1C[C@@H](NC(=O)Cc2ccncc2)CN1Cc1ccsc1,2.44
8,O=C(NCCO)c1ccn(-c2ccc3ccccn23)n1,-2.56
9,NC[C@H]1CC[C@H](C(NC(=O)c2ccccc2)c2ccccn2)CC1 (stereo partly specified),25
10,O=C(C1CCOC1)N1CCc2ncc(CNc3ccccn3)n2CC1 (stereo unspecified),5.13
11,CCc1nc(C2CCCN2CCn2cncn2)no1 (stereo unspecified),7.06
12,CC(C)(C)n1ncc2c1NC(=O)CC2c1ccsc1 (stereo unspecified),9.76
13,Cn1nc2c(cc1=O)CN(Cc1nnc(-c3ccco3)o1)CC2,22.9
14,CCc1nc(CC(=O)N2CCCC2Cn2cccn2)cs1 (stereo unspecified),7.69
15,CC(C)c1nnc2n1CCN(C(=O)c1ccc3cc[nH]c3c1)C2,12.8
16,O=C(O)c1cc(S(=O)(=O)N2CCOc3ccccc32)ccc1F,18.1
17,CCCc1cc(CNC(=O)C2CCOc3ccccc3C2)on1 (stereo unspecified),14.6
18,Cc1cc(NC(=O)NCC2CCOC2)no1 (stereo unspecified),7.69
19,CC(C)c1nc(C2CCCN2CC(=O)Nc2nncs2)no1 (stereo unspecified),15.4
20,CCOC1CCCN(C(=O)c2sccc2-n2cnnn2)C1 (stereo unspecified),22.9
21,CC(=O)N1C[C@@H](c2ccsc2)[C@@H]2CN(Cc3ccccc3)CC[C@@H]21,7.5

# Target: Chromo domain-containing protein 1 (Saccharomyces cerevisiae (strain ATCC 204508 / S288c) (Baker's yeast)) (UniProt P32657)
# Assay: ScCHD-1 Enzyme Inhibition Assay; note: in the data most compounds retested in dose-response had high values
# Format: functional
# Set-up: scale not given: direction of the effect not stated beside the values
# Settings: 30 µM
# Chromo domain-containing protein 1 (Saccharomyces cerevisiae (strain ATCC 204508 / S288c) (Baker's yeast)), sequence (P32657 whole entry, the tested form may be a part): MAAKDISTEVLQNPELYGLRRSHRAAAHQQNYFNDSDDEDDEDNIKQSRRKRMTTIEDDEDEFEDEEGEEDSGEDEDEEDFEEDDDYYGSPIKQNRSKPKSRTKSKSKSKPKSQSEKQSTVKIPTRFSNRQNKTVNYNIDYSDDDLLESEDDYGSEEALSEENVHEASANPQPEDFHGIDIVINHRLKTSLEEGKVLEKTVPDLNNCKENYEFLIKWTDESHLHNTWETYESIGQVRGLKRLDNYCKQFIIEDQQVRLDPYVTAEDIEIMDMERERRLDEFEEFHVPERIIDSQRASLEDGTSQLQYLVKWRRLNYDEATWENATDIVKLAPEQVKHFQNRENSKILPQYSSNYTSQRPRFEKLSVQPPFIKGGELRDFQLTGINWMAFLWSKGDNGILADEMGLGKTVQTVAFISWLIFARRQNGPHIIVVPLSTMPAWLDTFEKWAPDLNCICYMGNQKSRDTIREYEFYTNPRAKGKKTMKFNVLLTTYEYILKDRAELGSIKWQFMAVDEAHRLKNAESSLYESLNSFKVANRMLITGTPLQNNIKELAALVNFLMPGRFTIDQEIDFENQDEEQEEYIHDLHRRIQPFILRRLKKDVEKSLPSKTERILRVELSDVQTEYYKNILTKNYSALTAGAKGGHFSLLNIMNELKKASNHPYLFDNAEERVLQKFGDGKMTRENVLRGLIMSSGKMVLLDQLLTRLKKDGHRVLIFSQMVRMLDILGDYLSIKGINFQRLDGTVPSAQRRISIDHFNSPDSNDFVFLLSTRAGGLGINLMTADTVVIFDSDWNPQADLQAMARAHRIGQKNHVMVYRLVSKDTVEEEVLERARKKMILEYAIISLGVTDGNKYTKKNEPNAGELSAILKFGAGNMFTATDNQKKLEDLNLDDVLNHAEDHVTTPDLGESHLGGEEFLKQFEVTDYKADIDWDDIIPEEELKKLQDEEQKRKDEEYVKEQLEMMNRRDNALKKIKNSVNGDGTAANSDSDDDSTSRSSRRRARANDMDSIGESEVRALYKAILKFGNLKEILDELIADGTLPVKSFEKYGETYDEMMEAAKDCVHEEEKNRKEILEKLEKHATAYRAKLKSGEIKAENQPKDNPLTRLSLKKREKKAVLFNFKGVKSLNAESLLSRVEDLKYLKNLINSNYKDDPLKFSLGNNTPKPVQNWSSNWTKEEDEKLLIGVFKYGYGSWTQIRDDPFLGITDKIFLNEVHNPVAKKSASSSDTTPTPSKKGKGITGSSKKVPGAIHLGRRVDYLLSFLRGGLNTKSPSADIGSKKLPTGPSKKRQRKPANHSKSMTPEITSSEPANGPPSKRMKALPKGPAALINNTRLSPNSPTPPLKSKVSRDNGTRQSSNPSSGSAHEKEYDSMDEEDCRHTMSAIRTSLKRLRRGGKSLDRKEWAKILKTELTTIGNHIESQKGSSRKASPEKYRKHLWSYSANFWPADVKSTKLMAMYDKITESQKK
row,SMILES,Percent Effect [%]
1,Cc1csc(N2CCCN(C(=O)c3c(C)oc(C)c3C)CC2)n1,-8.96
2,CCc1nnc(CN2CCCC(c3cc(C(F)(F)F)[nH]n3)C2)o1 (stereo unspecified),-3.78
3,Cc1cnn(CC2CCCCN2C(=O)c2cc(Cl)c[nH]2)c1 (stereo unspecified),-9.18
4,COC(=O)C1CCN(C(=O)c2ccc(C)c(NS(C)(=O)=O)c2)CC1,5.38
5,c1cc(-c2noc(CN3CCn4c(nnc4C4CC4)C3)n2)co1,2.97
6,CN(CC(=O)Nc1ccc(Br)cn1)C(=O)Cc1ccc(O)cc1,-5.7
7,CCc1ncc2c(n1)CN(CC(=O)Nc1nnc(C)s1)CC2,-13.6
8,COCCN1CCN(Cc2ccc(F)c(C)c2)[C@H]2CS(=O)(=O)C[C@H]21,-4.27
9,CNC(=O)N1C[C@H]2C[C@H](C(=O)Nc3ccccc3)[C@@H](C1)O2,13.9
10,Cc1cccc(CN2C(=O)CCC23CCN(c2ncc(F)cn2)CC3)n1,-8.12
11,N#Cc1cccc(S(=O)(=O)NC(=O)COc2ccc3c(c2)CCC3)c1,-4.5
12,O=C(Cn1cc(-c2ccccc2)ncc1=O)Nc1ccncc1,90.8
13,O=C(N1CCCC1)N1CCC2(CCCN(CCOc3ccccc3)C2)C1 (stereo unspecified),-13.4
14,CNc1cncc(C2CCCN2Cc2c[nH]cn2)n1 (stereo unspecified),-25.9
15,CO[C@@H]1CCN(C(=O)c2ccccn2)[C@H]1Cc1ccccc1,-6.55
16,CC1(C)OCC(CNC(=O)c2cnn(-c3cc(Cl)ccc3Cl)c2N)O1 (stereo unspecified),-20.1
17,CN(C)c1ccc(NC(=O)NCc2ccccn2)cn1,-9.39
18,Cc1cnn(CC2CCCN2CC(=O)Nc2cc(C(C)(C)C)no2)c1 (stereo unspecified),-8.5
19,Cn1cc(C(=O)N2CCC(Cc3nccs3)CC2)cn1,-28.5
20,CN1CCN(CCO)C(=O)C12CCN(Cc1ccsc1)CC2,-7.99

row,SMILES,Percent Effect [%]
1,Cc1ccc(C(=O)N2CCC3(CC2)CC(N2CCOCC2)C3)cc1,0.386
2,Cn1ncc2c1NC(=O)CC2c1ccc(O)cc1 (stereo unspecified),-4.05
3,CNC(=O)c1cc(S(=O)(=O)C(C)C)cs1,-10.6
4,CCC1c2ccsc2CCN1C(=O)NCc1cc[nH]n1 (stereo unspecified),-1.84
5,CC[C@@H]1N(Cc2ccsc2)CCC[C@]12CCC(=O)N2CCOC,-3.65
6,CCNC(=O)[C@@H]1C[C@@H](NC(=O)Cc2ccncc2)CN1Cc1ccsc1,5.29
7,O=C(NCCO)c1ccn(-c2ccc3ccccn23)n1,-0.759
8,NC[C@H]1CC[C@H](C(NC(=O)c2ccccc2)c2ccccn2)CC1 (stereo partly specified),-27.6
9,O=C(C1CCOC1)N1CCc2ncc(CNc3ccccn3)n2CC1 (stereo unspecified),-14.8
10,CCc1nc(C2CCCN2CCn2cncn2)no1 (stereo unspecified),-4.93
11,CC(C)(C)n1ncc2c1NC(=O)CC2c1ccsc1 (stereo unspecified),-1.82
12,Cn1nc2c(cc1=O)CN(Cc1nnc(-c3ccco3)o1)CC2,17.4
13,CCc1nc(CC(=O)N2CCCC2Cn2cccn2)cs1 (stereo unspecified),-10
14,CC(C)c1nnc2n1CCN(C(=O)c1ccc3cc[nH]c3c1)C2,-9.74
15,O=C(O)c1cc(S(=O)(=O)N2CCOc3ccccc32)ccc1F,-3.79
16,CCCc1cc(CNC(=O)C2CCOc3ccccc3C2)on1 (stereo unspecified),-2.75
17,Cc1cc(NC(=O)NCC2CCOC2)no1 (stereo unspecified),-11.3
18,CC(C)c1nc(C2CCCN2CC(=O)Nc2nncs2)no1 (stereo unspecified),23.5
19,CCOC1CCCN(C(=O)c2sccc2-n2cnnn2)C1 (stereo unspecified),-4.42
20,CC(=O)N1C[C@@H](c2ccsc2)[C@@H]2CN(Cc3ccccc3)CC[C@@H]21,-25.4
